Data from PubChem BioAssay (NCI).
This is part of a sample that, as a whole, favours compounds with a hit. Of some 83,000 tested, about 20% had one in any assay.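 Plates (96-well) were seeded with cells, treated with compound at one concentration, and incubated for 48 hours before percent growth was determined.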 Calls of active or inactive are those of the source. The calls were made as follows: active = growth percent below 10; inactive = the rest.

Tests used:
Assay in all cases: NCI-60 one-dose screen, 48 h (100 = growth as untreated, 0 = no growth, -100 = all killed)
Settings in all cases: 10 µM unless noted
SR leukemia = test system: SR leukemia
RPMI-8226 leukemia = test system: RPMI-8226 leukemia
OVCAR-8 ovarian = test system: OVCAR-8 ovarian
OVCAR-5 ovarian = test system: OVCAR-5 ovarian
OVCAR-4 ovarian = test system: OVCAR-4 ovarian
SK-OV-3 ovarian = test system: SK-OV-3 ovarian
IGROV1 ovarian = test system: IGROV1 ovarian
OVCAR-3 ovarian = test system: OVCAR-3 ovarian
HS 578T breast = test system: HS 578T breast
NCI/ADR-RES ovarian = test system: NCI/ADR-RES ovarian

Measured: growth

O=S(=O)(NCCNc1cc(-c2c(-c3cccc(O)c3)nc3sccn23)ccn1)c1ccc(C(F)(F)F)cc1
inactive: SR leukemia 19.6% | RPMI-8226 leukemia 30.3% | OVCAR-8 ovarian 28.4% | OVCAR-5 ovarian 93.5% | OVCAR-4 ovarian 22.1% | SK-OV-3 ovarian 45.4% | IGROV1 ovarian 36.4% | OVCAR-3 ovarian 37.1% | HS 578T breast 42.8% | NCI/ADR-RES ovarian 58%

COc1cc(-c2csc(NC(=O)c3cc(-n4cnc(C)c4)cc(C(F)(F)F)c3)n2)cc(OC)c1OC
inactive: SR leukemia 34% | RPMI-8226 leukemia 24.1% | OVCAR-8 ovarian 40.2% | OVCAR-5 ovarian 104% | OVCAR-4 ovarian 70.9% | SK-OV-3 ovarian 114% | IGROV1 ovarian 52% | OVCAR-3 ovarian 65% | HS 578T breast 26.7% | NCI/ADR-RES ovarian 64.9%

N#Cc1cccc(-c2c(-c3ccc4ccccc4c3)oc3ccccc3c2=O)c1
inactive: RPMI-8226 leukemia 46.2% | OVCAR-8 ovarian 62.4% | OVCAR-5 ovarian 53.3% | OVCAR-4 ovarian 68.1% | SK-OV-3 ovarian 51% | IGROV1 ovarian 36.5% | OVCAR-3 ovarian 40.2% | HS 578T breast 69% | NCI/ADR-RES ovarian 27.2%
active: SR leukemia 9.67%

O=C(/C=C/c1ccccc1)c1cccc(OCCCOc2cccc(C(=O)/C=C/c3ccccc3)c2)c1
inactive: OVCAR-8 ovarian 73.8% | OVCAR-5 ovarian 111% | OVCAR-4 ovarian 92.5% | SK-OV-3 ovarian 109% | IGROV1 ovarian 85.1% | OVCAR-3 ovarian 78.8% | HS 578T breast 113% | NCI/ADR-RES ovarian 96.4%
active: SR leukemia 5.29% | RPMI-8226 leukemia -25.7%

CCOC(=O)C(=Cc1cccc(Br)c1)C(=O)OCC
inactive: RPMI-8226 leukemia 12.9% | OVCAR-8 ovarian 29.5% | OVCAR-5 ovarian 42.9% | OVCAR-4 ovarian 48.2% | SK-OV-3 ovarian 86.2% | IGROV1 ovarian 47.8% | OVCAR-3 ovarian 15.6% | HS 578T breast 25.6% | NCI/ADR-RES ovarian 11.7%
active: SR leukemia 3.67%

COC(=O)c1cc(-c2ccc(S(C)(=O)=O)cc2)[nH]c1N/N=C/c1c(Cl)cccc1Cl
inactive: OVCAR-8 ovarian 29.7% | OVCAR-5 ovarian 42.6% | OVCAR-4 ovarian 59.6% | SK-OV-3 ovarian 29.2%
active: SR leukemia -12.3% | RPMI-8226 leukemia -5.71% | IGROV1 ovarian -43.6% | OVCAR-3 ovarian -33.6% | HS 578T breast -30.1% | NCI/ADR-RES ovarian 3.91%

COc1ccc(-c2cc(-c3ccc(Cl)cc3)c(C#N)c(=O)n2CCCCC(=O)Nc2ccccc2N)cc1
active: RPMI-8226 leukemia 0.147%
inactive: SR leukemia 15.5% | OVCAR-8 ovarian 42.8% | OVCAR-5 ovarian 58.6% | OVCAR-4 ovarian 66.5% | SK-OV-3 ovarian 78% | IGROV1 ovarian 47.4% | OVCAR-3 ovarian 69.5% | HS 578T breast 75.7% | NCI/ADR-RES ovarian 37.3%

O=C(CCc1nnc(Cn2cnc3nc[nH]c3c2=O)o1)c1nc2ncccc2[nH]1
inactive: SR leukemia 100% | RPMI-8226 leukemia 99.6% | OVCAR-8 ovarian 100% | OVCAR-5 ovarian 100% | OVCAR-4 ovarian 99.4% | SK-OV-3 ovarian 107% | IGROV1 ovarian 102% | OVCAR-3 ovarian 104% | HS 578T breast 93.2% | NCI/ADR-RES ovarian 100%

COc1ccc(NC(=O)c2sc3nc(C)c(C(=O)/C=C/c4cccc(OC)c4)cc3c2N)cc1
inactive: OVCAR-8 ovarian 11.6% | OVCAR-5 ovarian 59.6% | OVCAR-4 ovarian 69.1% | SK-OV-3 ovarian 91.8% | IGROV1 ovarian 11% | HS 578T breast 36.8% | NCI/ADR-RES ovarian 19.5%
active: SR leukemia 5.9% | RPMI-8226 leukemia -22.9% | OVCAR-3 ovarian -18.4%

O=C(Cn1c2c(c3ccccc31)CCCC2)Nc1ccc(-c2nc3ccccc3s2)cc1
inactive: SR leukemia 88.8% | RPMI-8226 leukemia 116% | OVCAR-8 ovarian 107% | OVCAR-5 ovarian 99.5% | OVCAR-4 ovarian 104% | SK-OV-3 ovarian 114% | IGROV1 ovarian 83.8% | OVCAR-3 ovarian 110% | HS 578T breast 112% | NCI/ADR-RES ovarian 109%

O=C(Cn1cc(CN2CCCCCC2)nn1)Nc1ccc2c(ccn2Cc2ccccc2)c1
inactive: SR leukemia 36.8% | RPMI-8226 leukemia 64.3% | OVCAR-8 ovarian 98.4% | OVCAR-5 ovarian 105% | OVCAR-4 ovarian 87% | SK-OV-3 ovarian 82.7% | IGROV1 ovarian 94% | OVCAR-3 ovarian 95.7% | HS 578T breast 88.5% | NCI/ADR-RES ovarian 102%

Cc1nc(N2CCOCC2)sc1S(N)(=O)=O
inactive: SR leukemia 98.3% | RPMI-8226 leukemia 102% | OVCAR-8 ovarian 103% | OVCAR-5 ovarian 96.5% | OVCAR-4 ovarian 112% | SK-OV-3 ovarian 102% | IGROV1 ovarian 99.4% | OVCAR-3 ovarian 102% | HS 578T breast 100% | NCI/ADR-RES ovarian 102%

C#Cc1cccc(Nc2ncnc3ccc(-c4cnc(N)nc4)cc23)c1
inactive: SR leukemia 40.6% | RPMI-8226 leukemia 22.8% | OVCAR-8 ovarian 49.6% | OVCAR-5 ovarian 23.1% | OVCAR-4 ovarian 46.1% | OVCAR-3 ovarian 24.1% | NCI/ADR-RES ovarian 49.8%
active: SK-OV-3 ovarian -2.3% | IGROV1 ovarian -26.3% | HS 578T breast -7.24%

C1=CN2CC(c3ccccc3)=NNC2c2ccccc21 (stereo not given)
inactive: SR leukemia 97% | RPMI-8226 leukemia 69.8% | OVCAR-8 ovarian 92% | OVCAR-5 ovarian 106% | OVCAR-4 ovarian 83% | SK-OV-3 ovarian 92.2% | IGROV1 ovarian 22.8% | OVCAR-3 ovarian 81.5% | HS 578T breast 86.7% | NCI/ADR-RES ovarian 80.6%

CS(=O)(=O)Nc1cc(-c2ccc3ncnc(Nc4ccc5c(cnn5Cc5ccccn5)c4)c3c2)cnc1Cl
inactive: SR leukemia 58.3% | RPMI-8226 leukemia 68.8% | OVCAR-8 ovarian 90.3% | OVCAR-5 ovarian 68.5% | OVCAR-4 ovarian 91.5% | SK-OV-3 ovarian 89.7% | IGROV1 ovarian 38.1% | OVCAR-3 ovarian 44.1% | HS 578T breast 25.4% | NCI/ADR-RES ovarian 93.3%

C=C1C(=O)O[C@H]2[C@H]1CC/C(COC(=O)NCc1ccc(Cn3c(=O)sn(CCI)c3=O)cc1)=C\CC[C@@]1(C)O[C@@H]21
inactive: RPMI-8226 leukemia 29.1% | OVCAR-8 ovarian 89.4% | OVCAR-5 ovarian 82% | OVCAR-4 ovarian 32.1% | SK-OV-3 ovarian 109% | HS 578T breast 94.3% | NCI/ADR-RES ovarian 101%
active: SR leukemia -2.32% | IGROV1 ovarian -75.5% | OVCAR-3 ovarian -55.4%

Clc1ccc2c(c1)N(c1ncnc3ccc(-c4cnc5[nH]ncc5c4)cc13)CC2
inactive: SR leukemia 24.3% | RPMI-8226 leukemia 16.9% | OVCAR-8 ovarian 30% | OVCAR-5 ovarian 20.3% | OVCAR-4 ovarian 26.9% | OVCAR-3 ovarian 24.5% | NCI/ADR-RES ovarian 40.4%
active: SK-OV-3 ovarian -1.55% | IGROV1 ovarian 0.128% | HS 578T breast -17%

O=C(O)/C(=C\c1ccc(Cl)cc1)c1ccc(Cl)cc1
inactive: SR leukemia 96.8% | RPMI-8226 leukemia 100% | OVCAR-8 ovarian 96.3% | OVCAR-5 ovarian 74.1% | OVCAR-4 ovarian 90.5% | SK-OV-3 ovarian 111% | IGROV1 ovarian 71.2% | OVCAR-3 ovarian 101% | HS 578T breast 78% | NCI/ADR-RES ovarian 90.1%

O=S(=O)(NCCNc1nccc(-c2c(-c3cccc(F)c3)nc3occn23)n1)c1ccc(Br)cc1
inactive: SR leukemia 65.6% | RPMI-8226 leukemia 62.3% | OVCAR-8 ovarian 80.2% | OVCAR-5 ovarian 93.8% | OVCAR-4 ovarian 93.9% | SK-OV-3 ovarian 99.8% | IGROV1 ovarian 57.7% | OVCAR-3 ovarian 90.1% | HS 578T breast 74.6% | NCI/ADR-RES ovarian 89.8%

COc1ccc(-c2ccc3cnc4sc(-c5ccc(OC)cc5)nc4c3n2)cc1
inactive: SR leukemia 83.7% | RPMI-8226 leukemia 87.5% | OVCAR-8 ovarian 96.3% | OVCAR-5 ovarian 97.4% | OVCAR-4 ovarian 96.9% | SK-OV-3 ovarian 92.6% | IGROV1 ovarian 94% | OVCAR-3 ovarian 101% | HS 578T breast 94.4% | NCI/ADR-RES ovarian 92.9%

C=C1C(=O)O[C@H]2[C@H]1CC/C(COC(=O)N[C@H]1C[C@H](O[C@H]3C[C@](O)(C(=O)CO)Cc4c(O)c5c(c(O)c43)C(=O)c3c(OC)cccc3C5=O)O[C@@H](C)[C@H]1O)=C\CC[C@@]1(C)O[C@@H]21
active: SR leukemia 5.44% | RPMI-8226 leukemia -24.2% | OVCAR-3 ovarian -8.47%
inactive: OVCAR-8 ovarian 66% | OVCAR-5 ovarian 96.4% | OVCAR-4 ovarian 62.5% | SK-OV-3 ovarian 107% | IGROV1 ovarian 56.7% | HS 578T breast 73% | NCI/ADR-RES ovarian 100%

CCCC(O)Cn1ncc(C(=O)OCC)c1NC(=O)NCc1ccccc1F (stereo not given)
inactive: SR leukemia 93.5% | RPMI-8226 leukemia 67.4% | OVCAR-8 ovarian 89.9% | OVCAR-5 ovarian 108% | OVCAR-4 ovarian 87.1% | SK-OV-3 ovarian 102% | IGROV1 ovarian 92.9% | OVCAR-3 ovarian 91.1% | HS 578T breast 102% | NCI/ADR-RES ovarian 92.6%

COc1cccc(NC(=O)Cn2cc(CN3CCN(c4ccnc5cc(Cl)ccc45)CC3)nn2)c1
inactive: SR leukemia 97.2% | RPMI-8226 leukemia 48% | OVCAR-8 ovarian 83.2% | OVCAR-5 ovarian 93.5% | OVCAR-4 ovarian 85.9% | SK-OV-3 ovarian 74% | IGROV1 ovarian 84.9% | OVCAR-3 ovarian 101% | HS 578T breast 80.8% | NCI/ADR-RES ovarian 94.7%

CCNC(=O)c1[nH]cc(-c2ccccc2)c1-c1cc(OC)c2c(c1OC)OCO2
inactive: SR leukemia 93% | RPMI-8226 leukemia 99% | OVCAR-8 ovarian 98.9% | OVCAR-5 ovarian 98.5% | OVCAR-4 ovarian 98.6% | SK-OV-3 ovarian 90.3% | IGROV1 ovarian 88.5% | OVCAR-3 ovarian 104% | HS 578T breast 93.2% | NCI/ADR-RES ovarian 93%

O=C(Cn1cc(CN2C(=O)c3ccccc3S2(=O)=O)nn1)Nc1nc2ccccc2s1
inactive: SR leukemia 121% | RPMI-8226 leukemia 107% | OVCAR-8 ovarian 102% | OVCAR-5 ovarian 101% | OVCAR-4 ovarian 100% | SK-OV-3 ovarian 79% | IGROV1 ovarian 93.4% | OVCAR-3 ovarian 102% | HS 578T breast 110% | NCI/ADR-RES ovarian 97.6%

COc1ccc(OC)c(-c2c(C#N)c(-c3cccs3)nc3c2c(-c2ccccc2)nn3-c2ccccc2)c1
inactive: SR leukemia 106% | RPMI-8226 leukemia 106% | OVCAR-8 ovarian 101% | OVCAR-5 ovarian 103% | OVCAR-4 ovarian 111% | SK-OV-3 ovarian 93.2% | IGROV1 ovarian 99.2% | OVCAR-3 ovarian 114% | HS 578T breast 87.7% | NCI/ADR-RES ovarian 107%

C#CCOc1cccc(Nc2ncnc3c(NC(=O)C=C)cccc23)c1
inactive: OVCAR-5 ovarian 88% | OVCAR-4 ovarian 73.9% | SK-OV-3 ovarian 49% | IGROV1 ovarian 31% | OVCAR-3 ovarian 10.9% | HS 578T breast 25% | NCI/ADR-RES ovarian 18.1%
active: SR leukemia 9.57% | RPMI-8226 leukemia -10% | OVCAR-8 ovarian 4.27%
